Results from PubChem BioAssay (Tox21).
Inconclusive results are not listed. Entries that show only a call come without a potency. The source made the active and inactive calls. The call rests on the fitted dose curve; in most records, active means well fitted cell-killing curve with a large enough effect in the repeat runs; inconclusive means weak or mixed curves, or effect the other way; inactive means flat fitted curve, though single readings scatter.

Assay: cAMP Responsive Elements (CRE) small molecule antagonists, cell-based qHTS assay: qHTS cell viability counter screen (AID 2060913); further: nearly all actives have a fitted effect of over 40% in size
Settings: CRE-bla HEK293T viability, CellTiter-Glo luminescence, 5 h; series mostly up to 92.4 µM
Outline: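 Viability of NKH477-stimulated (0.25 uM final) CRE-bla HEK293T cells is measured by CellTiter-Glo luminescence following 3 hrs compound exposure at 37 C.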

Compound	Potency
Cc1ccc2ccc(Cl)cc2n1	inactive
COC(=O)CC(=O)OC	inactive
O=c1[nH]cnc2c1ncn2[C@H]1CC[C@@H](CO)O1	inactive
CC(=O)Nc1ccc(N)cc1	inactive
CC1=C2[C@@H]([C@H](C)CC[C@H]2/C=C(\C)C(=O)O)[C@H](O)C1	inactive
Cc1cc(C)cc(N)c1	inactive
CCOC(OCC)C(=O)c1ccccc1	inactive
COc1cccc(Br)c1	inactive
CCCCCC[C@@H](O)C/C=C\CCCCCCCC(=O)O	inactive
[O-][N+](=Nc1ccccc1)c1ccccc1	inactive
Cc1cccc(C)c1	inactive
COc1cc(C)ccc1C(C)C	inactive
Cc1ccc(S(=O)(=O)NC(=O)NC2CCCC2)cc1	inactive
CS(C)(=O)=O	inactive
OCCCS	inactive
CCOC(C)OCC	inactive
Nc1ccc(Cl)c(N)c1	inactive

Assay: cAMP Responsive Elements (CRE) small molecule agonists, cell-based qHTS assay: qHTS cell viability counter screen (AID 2060914); further: nearly all actives have a fitted effect of over 50% in size
Settings: CRE-bla HEK293T viability, CellTiter-Glo luminescence, 5 h; series mostly up to 92.4 µM
Outline: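 In the same wells as the reporter read, viability of CRE-bla HEK 293T cells was quantified by CellTiter-Glo luminescence after a 3 h compound exposure.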

Compound	Potency	activity change, negative = cytotoxicity
SCCSCCS	inactive	–
CC(C(O)c1ccc(O)cc1)N1CCC(Cc2ccccc2)CC1 (configuration not stated)	inactive	–
CC[N+](CC)(CC(=O)Nc1c(C)cccc1C)Cc1ccccc1	inactive	–
Cc1cc(C)c(S(=O)(=O)O)cc1N=Nc1cc(S(=O)(=O)O)c2ccccc2c1O	inactive	–
CCc1cccc(N(C)C(N)=Nc2cccc3ccccc23)c1	inactive	–
COc1ccc([C@@H]2Sc3ccccc3NC(=O)[C@@H]2O)cc1	inactive	–
CC(C)(C#N)c1cc(Cn2cncn2)cc(C(C)(C)C#N)c1	inactive	–
CCCCCCCCCCCCCc1ccccc1	inactive	–
COC(=O)/C=C(\C)CCC=C(C)C	inactive	–
CC1(C)C(=O)N(Cl)C(=O)N1Br	inactive	–
O=c1cc[nH]c(=S)[nH]1	inactive	–
FB(F)F	inactive	–
O=C(O)CCn1c2c(c3ccccc31)C[C@H](NS(=O)(=O)c1ccc(F)cc1)CC2	inactive	–
CC(=O)/C=C/C=C1/C2CCC(C2)C1(C)C (configuration not stated)	inactive	–
CN1CC(=O)NC1=N	inactive	–
C1C2OC2C2C1C1CC2C2OC12 (configuration not stated)	inactive	–
CCOc1ccccc1OCC1CNCCO1 (configuration not stated)	inactive	–
CN1CCN(CC(=O)N2c3ccccc3C(=O)Nc3cccnc32)CC1	–	0.984% [at 8.39 µM] (inactive)
O=C(O)CSCC(=O)NC1CCSC1=O (configuration not stated)	inactive	–
CCCCC1=NC2(CCCC2)C(=O)N1Cc1ccc(-c2ccccc2-c2nn[nH]n2)cc1	inactive	–

Compound	Potency	activity change, negative = cytotoxicity
C(=C\c1ccccc1)/CN1CCN(C(c2ccccc2)c2ccccc2)CC1	inactive	–
O=C(Nc1ccc(Cl)cc1)Nc1ccc(Cl)c(Cl)c1	inactive	–
C/C=C(\C)C=O	inactive	–
Cc1ccc2ccc(Cl)cc2n1	inactive	–
COC(=O)CC(=O)OC	inactive	–
O=c1[nH]cnc2c1ncn2[C@H]1CC[C@@H](CO)O1	inactive	–
CC(=O)Nc1ccc(N)cc1	inactive	–
CC1=C2[C@@H]([C@H](C)CC[C@H]2/C=C(\C)C(=O)O)[C@H](O)C1	inactive	–
Cc1cc(C)cc(N)c1	inactive	–
CCOC(OCC)C(=O)c1ccccc1	inactive	–
COc1cccc(Br)c1	inactive	–
CCCCCC[C@@H](O)C/C=C\CCCCCCCC(=O)O	inactive	–
[O-][N+](=Nc1ccccc1)c1ccccc1	inactive	–
Cc1cccc(C)c1	inactive	–
COc1cc(C)ccc1C(C)C	inactive	–
Cc1ccc(S(=O)(=O)NC(=O)NC2CCCC2)cc1	inactive	–
CS(C)(=O)=O	inactive	–
OCCCS	inactive	–
CCOC(C)OCC	inactive	–
Nc1ccc(Cl)c(N)c1	inactive	–
